Hits are enriched below; roughly 3.9% of the tested compounds scored in any of these assays.
HSF1 inhib: HSF1 inhibition; NIH3T3-HGL HSE-luciferase, MG132-induced, luminescence 8 h; active compounds read low; activity change, negative = inhibition, % at 7.5 µM (by protocol); hit rate 0.77% among 300,000;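 active = more than half of replicate wells show activity change below -50%, luminescence cut by over half; inconclusive = some wells, but at most half, below -50%; inactive = no replicate well below -50%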;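 also: luciferase reports HSF-1 transcriptional activity via heat shock element; 0% = median of DMSO wells and -100% = zero luminescence signal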
HSF-1 act: increases HSF-1 driven luciferase reporter signal. NIH3T3-HGL HSF-1 luciferase reporter, MG132, 8 h; 100% = twice DMSO control signal. activation, % at 9 µM. hit rate 1.7% among 300,000. AID 504408;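 active = mean replicate activation of at least 50% with a set share of replicates each reaching 50%; inconclusive = only one of those two conditions met; inactive = mean below 50% and too few replicates reaching it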;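 also: 0% = median of the neutral control wells and 100% = twice that signal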
Wnt bcat act: activates Wnt/beta-catenin signaling in a reporter cell assay; activator, plate reader; activation, % at 9.35 µM; hit rate 1.2% among 300,000; AID 743398; in the data active = activation above about 30%, passing the limit was not always enough; inconclusive = no clear call, values can overlap the other calls;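 also: 0% = neutral control wells and 100% = positive control wells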
MITF act: activators of MITF-driven TRPM1 promoter activity in SK-MEL-5 cells; SK-MEL-5 TRPM1-promoter luciferase, 24 h; % of positive control, neutral wells = 0; AID 588334; hit rate 0.75% among 300,000; activation, % at 12.5 µM;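 active = mean activation of at least 80% with every replicate also reaching 80%; inconclusive = mean reaches 80% but some replicate falls short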;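 also: 0% = neutral control wells and 100% = parthenolide positive control wells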
esBAF inh: inhibitors of esBAF chromatin remodeling in mouse ES cells; Bmi1-luciferase knock-in reporter, 24 h; 100% = twice the neutral-well signal; reporter increase, % at 12.5 µM; hit rate 2% among 350,000; in the data active = activation above about 40%; inconclusive = no clear call, values can overlap the other calls;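 also: 0% = median of the plate's neutral control wells and 100% = double that signal; a rise in the Bmi1 reporter signal indicates esBAF inhibition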
Numbers without * were called inactive; ? = inconclusive; nt = not tested or not shown; ! = repeats disagree.

SMILES | HSF1 inhib | HSF-1 act | Wnt bcat act | MITF act | esBAF inh
CCc1cc(C(=O)NNC(=S)Nc2cccc(C)c2)cs1 | 14 | 37 | 39* | nt | 50*
CC(C)NC(=O)N(C)C[C@@H]1Oc2ccc(NC(=O)Nc3cccc4ccccc34)cc2CC(=O)N([C@@H](C)CO)C[C@@H]1C | nt | nt | nt | nt | -4
O=C(O)c1ccc(Nc2cc(Cl)c3nonc3c2[N+](=O)[O-])cc1 | 4 | -3 | 0 | 2 | 3
Cn1ccc(NC(=O)c2ccc(Cl)cc2Cl)n1 | nt | nt | 35* | ? | 30
COc1ccc(C(C(=O)NC2CCCCC2)N(C(=O)CCl)c2cccc(Cl)c2)cc1 (centres undefined) | -90* | -90 | 3 | -87 | nt
COc1ccc(S(=O)(=O)Nc2ccc3c(c2)[C@H]2C[C@@H](CC(=O)N(C)C)O[C@@H](CO)[C@H]2O3)cc1 | nt | nt | nt | nt | 5
COc1cc2sc3cc(NCc4ccc(C)o4)ccc3c(=O)c2cc1OC | nt | nt | ? | 109* | nt
O=C(NC1CCCCC1)C(=S)NCc1ccccc1 | 14 | 28 | 9 | 57 | 50*
Cc1ccc2sc(N(CCCN(C)C)C(=O)CCS(=O)(=O)c3ccccc3)nc2c1C | 75 | 111* | -9 | -29 | -24
Cc1cc2oc(=O)cc(COC(=O)c3n[nH]c4ccccc34)c2cc1C | 26 | 51* | nt | 92* | 34
CCn1c(SCC(=O)N/N=C/C=C/c2ccco2)nc2ccccc21 | 47 | 78* | 2 | 5 | nt
CC(=O)N1CCC(C(=O)Nc2ccc3c(c2)CCC3)CC1 | -1 | -1 | -1 | -10 | nt
Nc1nc(CSc2ncn(-c3ccccc3)n2)cs1 | -86* | -88 | 18 | 61 | -36
COc1cc(/C=N/Nc2ccc(Cl)c(C(=O)O)c2)ccc1OC(=O)c1cccs1 | nt | nt | 37* | -5 | 14
C=CCOc1cccc(C(=O)/C=C2/C(=O)Nc3ccccc32)c1 | 158 | 236* | 2 | -55 | 0
C[C@@H]1CN([C@H](C)CO)C(=O)Cc2cc(NS(=O)(=O)c3ccccc3)ccc2O[C@H]1CN(C)CC1CC1 | nt | nt | nt | nt | 6
COc1ccc(C(=O)/C=C/Nc2ccc([N+](=O)[O-])cc2C)c(OC)c1 | 6 | -2 | -2 | 20 | nt
CC(Cc1cccs1)NC(=O)Nc1ccccc1 (centres undefined) | 3 | -15 | nt | 30 | 36
CCCNC(=O)N[C@@H]1CC[C@H](CC(=O)NCCc2ccccc2)O[C@H]1CO | nt | nt | nt | nt | -6
Cn1c(CNc2ccc(O)cc2)nc2ccccc21 | 17 | 17 | 21 | 10 | 34
Cc1ccc(NC(=O)CSCc2cc(=O)n3cc(C)sc3n2)cc1 | 10 | 16 | 2 | -6 | 2
CCCc1nc2c3ccccc3ccn2c1Cc1cccc(F)c1 | nt | nt | 14 | nt | 46*
O=C(c1ccccn1)N1C[C@H]2[C@@H](c3ccccc31)[C@@H](CO)N2C(=O)C1CCCCC1 | nt | nt | nt | nt | -3
Nc1n[nH]c2cc(=O)n(-c3cccc(C(F)(F)F)c3)nc12 | 8 | -2 | 12 | 13 | -2
CC(=O)c1cccc([N+](=O)[O-])c1 | nt | nt | -3 | 9 | -6
SMILES | HSF1 inhib | HSF-1 act | Wnt bcat act | MITF act | esBAF inh
COc1cccc(C(=O)Nc2ccncc2)c1 | 1 | 16 | nt | nt | nt
COc1ccc2c(c1OC)C(=O)N1N=C(c3ccc(F)cc3)CC21 (centres undefined) | 2 | 8 | 10 | 22 | 8
CC1CCN(c2ccc(C(=O)NCCc3ccccc3)cn2)CC1 | 15 | 19 | nt | 65 | 50*
CCN(CC)C(=O)Cn1cc(C(=O)C(=O)Nc2ccc3c(c2)OCCO3)c2ccccc21 | 12 | 19 | -1 | 82* | 60*
CO[C@H]1CN(C)C(=O)c2ccc(NS(=O)(=O)c3cccc(C)c3)cc2OC[C@@H](C)NC[C@@H]1C | nt | nt | nt | nt | -5
C[C@@H]1CCCCO[C@H](CN(C)Cc2ccc(C(=O)O)cc2)[C@H](C)CN([C@H](C)CO)C(=O)c2cc(NS(=O)(=O)c3ccc(Cl)cc3)ccc2O1 | nt | nt | nt | nt | -6
CC(C)C1COC(c2cccc3ccccc23)=N1 (centres undefined) | 29 | 39 | 39* | 74 | 55*
C=CCN1C(=O)C(Cc2ccc(OCC)cc2)S/C1=N\N=C\c1cccs1 (centres undefined) | 19 | 56* | nt | -7 | nt
CO[C@H]1CN(C)C(=O)c2ccc(NC(=O)c3cnccn3)cc2OC[C@H](C)N(C(C)=O)C[C@H]1C | nt | nt | nt | nt | -4
C[C@@H]1CCCCO[C@H](CN(C)Cc2ccc(C(=O)O)cc2)[C@H](C)CN([C@H](C)CO)C(=O)c2cc(N(C)C)ccc2O1 | nt | nt | nt | nt | -7
C[C@H]1CN([C@@H](C)CO)C(=O)c2cccc(N(C)C)c2O[C@@H]1CN(C)C(=O)Nc1ccc(F)cc1 | nt | nt | nt | nt | -3
C[C@@H]1CN([C@H](C)CO)C(=O)Cc2cc(NC(=O)C3CCCCC3)ccc2O[C@@H]1CN(C)C(=O)Nc1ccc2c(c1)OCO2 | nt | nt | nt | nt | 4
C[C@@H]1CCCCO[C@@H](CN(C)S(=O)(=O)c2ccc(Cl)cc2)[C@@H](C)CN([C@@H](C)CO)C(=O)c2cc(NC(=O)Nc3ccccc3)ccc2O1 | nt | nt | nt | nt | 4
Cc1ccc(C(=O)Nc2nc(=O)n(C)s2)cc1 | 2 | 19 | -4 | 35 | 23
Cc1[nH]nc(Nc2ccc(O)cc2)c1[N+](=O)[O-] | 4 | 0 | 9 | 23 | nt
Cc1cc(Cl)ccc1OCCCC(=O)N1CCCCC1 | 6 | 15 | nt | 100* | 60*
COc1ccc2cc(-c3ccccc3)c(=O)oc2c1 | 23 | 35 | 42* | 36 | 3
COCC(C)NC(=O)c1cc2cccc([N+](=O)[O-])c2[nH]1 (centres undefined) | -4 | 6 | 1 | -25 | nt
CSc1ccccc1NC(=O)C(=O)c1c[nH]c2ccccc12 | 27 | 62* | 8 | 39 | nt
CCOc1cccc(C(=O)Nc2ccc3ccccc3c2)c1 | 4 | 16 | 36* | nt | -30
O=C1CC(NS(=O)(=O)c2cccs2)CN1c1ccc(F)cc1 (centres undefined) | 2 | 2 | -3 | 6 | 47*
COc1cc(OC)cc(-c2nc(-c3ccccc3)no2)c1 | 12 | 24 | -2 | 45 | 48*
CCCNC(=O)N1C[C@H]2[C@@H](c3ccccc31)[C@@H](CO)N2Cc1cccc(OC)c1 | nt | nt | nt | nt | 4
Cc1ccc(N2C(=O)C3CC(c4ccccc4)=C4C5C=CC(C6C(=O)N(c7ccc(C)cc7)C(=O)C56)C4C3C2=O)cc1 (centres undefined) | 6 | 12 | nt | 7 | nt
CN(C(=O)CCNC(=O)Cn1cnc2ccccc2c1=O)c1ccc(F)cc1 | -5 | -1 | -2 | nt | 2
COCC(=O)Nc1ccc2c(c1)C(=O)N(C)C[C@@H](OC)[C@H](C)CN(C(=O)Cc1ccccn1)[C@@H](C)CO2 | nt | nt | nt | nt | -6
CSc1nc2nccc(-c3ccc(Cl)cc3)n2n1 | -5 | -7 | nt | 4 | -5
CCOC(=O)c1c(C)[nH]c(C)c1S(=O)(=O)N1CCN(c2ccc(F)cc2)CC1 | 28 | 63* | 0 | 4 | -5
C[C@@H]1CN([C@@H](C)CO)C(=O)c2cc(NC(=O)Nc3ccc(C(F)(F)F)cc3)ccc2O[C@@H]1CN(C)Cc1ccccc1 | nt | nt | nt | nt | 3

Source: PubChem BioAssay (Broad Institute)
